Measured values taken from the supplement of paper PMC13380429.
A number with no mark means an inactive call.

Tested on: Vero E6 infected with SARS-CoV-2
Assay: inhibition of SARS-CoV-2 cytopathic effect; higher = more antiviral protection, active = above 15
Conditions: 48 h

| Structure (SMILES) | inhibition of SARS-CoV-2 cytopathic effect (1 nM) | inhibition of SARS-CoV-2 cytopathic effect (8.33 nM) | inhibition of SARS-CoV-2 cytopathic effect (100 nM) | inhibition of SARS-CoV-2 cytopathic effect (833.33 nM) | inhibition of SARS-CoV-2 cytopathic effect (10000 nM) |
| --- | --- | --- | --- | --- | --- |
| Nc1cc(C(Cl)=C(Cl)Cl)c(S(N)(=O)=O)cc1S(N)(=O)=O [clorsulon] | -0.52% | 2.04% | 2.84% | -0.01% | -2.69% |
| CCOC(=O)[C@@H](N)Cc1ccc(-c2cc(O[C@H](c3ccc(Cl)cc3-n3ccc(C)n3)C(F)(F)F)nc(N)n2)cc1 [telotristat-ethyl] | -0.32% | 2.88% | -1.08% | 4.77% | 2.26% |
| CC[C@@H](C)c1ccc(NC(=O)Cn2cnc3c2c(=O)n(C)c(=O)n3C)cc1 (racemic) | -0.15% | 0.22% | -1.39% | -1.04% | 3.52% |
| NCC(CC(=O)O)c1ccccc1 (stereo not given) [fenigam] | -0.57% | 0.98% | 0.48% | -0.72% | 1.87% |
| CCOC(=O)C1=C(C)NC(=S)NC1c1cccc(O)c1 (stereo not given) [monastrol] | 0.53% | -0.07% | 1.51% | 0.94% | -1.39% |
| CCCOc1ccc(Br)cc1-c1cc(-c2ccc(Cl)cc2)[nH]c1-c1ccncc1 | -1.64% | 0.84% | 0.25% | -0.83% | -5.61% |
| O=C(NCc1ccncc1)C12CC3CC(C1)CC(c1ccc(Cl)cc1)(C3)C2 | 2.05% | -4% | -2.61% | -2.22% | -5.2% |
| OCCN1CCN(CC/C=C2/c3ccccc3Sc3ccc(C(F)(F)F)cc32)CC1 [flupentixol] | -4.51% | 0.12% | -2.01% | -0.29% | 0.08% |
| O=C1C2C=Nc3ccccc3C2=NN1c1ccc(Cl)cc1 (stereo not given) | 0.17% | -0.02% | 1.99% | 3.3% | -0.09% |
| COc1ccsc1CNCC[C@@]1(c2ccccn2)CCOC2(CCCC2)C1 | -2.56% | 3.9% | 0.92% | 1.29% | -0.28% |
| O=C(c1ccc2nccnc2c1)N1CCCCC1 [ampalex] | -0.24% | 0.88% | 0.65% | 0.17% | 0.77% |
| C=CC(=O)Nc1cccc(Nc2nc(Nc3ccc(Oc4ccnc(C(=O)NC)c4)cc3)ncc2F)c1 | -1.65% | 1.5% | 0.39% | -1.84% | 9.86% |
| Cc1c(Cc2ccc3ccccc3n2)c2cc(F)ccc2n1CC(=O)O | 1.64% | -0.1% | 0.44% | -1.23% | -2.21% |
| CC(=O)O[C@@H]1C[C@H]2C(C)(C)C(=O)C=C[C@]2(C)[C@H]2CC[C@@]3(C)[C@H](c4ccoc4)OC(=O)[C@H]4O[C@]43[C@@]21C [gedunin] | -1.35% | -1.68% | -1.07% | 6.09% | 19% (active) |
| CN(C)CCOC(C)(c1ccccc1)c1ccccn1 (stereo not given) [doxylamine] | -1.38% | -0.13% | -1.73% | 1.53% | 1.43% |
| Cc1nc2ccccc2n1Cc1ccc(Cl)cc1 [chlormidazole] | -3.42% | -1.1% | -6.27% | -3.55% | -4.49% |
| CC(=O)Oc1cccc(C(=O)O)c1OC(C)=O [dipyrocetyl] | -0.44% | -1.4% | 2.59% | -0.15% | 5.25% |
| CCCC[C@@H](NC(=O)[C@@H](Cc1cn(C(=O)OC)c2ccccc12)NC(=O)[C@H](CC(C)(C)C)NC(=O)N1[C@H](C)CCC[C@@H]1C)C(=O)O | 1.03% | 2.89% | 1.32% | -1.6% | 1.29% |
| CCN1CCN(Cc2ccc(-c3cc4c(N[C@H](C)c5ccccc5)ncnc4[nH]3)cc2)CC1 | 1.55% | 0.57% | -1.71% | -10.4% | -16% |
